# The supplement of paper PMC7366291
# Structures can show the parent of a compound that is named as a salt. ± gives the standard deviation or the standard deviation of the averaged measurements.
# Legend:
# Conditions in all cases: 25 µM; exposure: 24-48 hpf
# [1] = test system: Danio rerio Tg(wt1b:EGFP) embryo, pronephros; assay: glomerular separation, fold change vs DMSO control; higher = glomeruli further apart (abnormal)
# Method in brief: (§1)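 In HEPES-buffered E3 with 0.003% PTU and 0.5% DMSO, dechorionated Tg(wt1b:EGFP) zebrafish embryos were exposed to 25 μM compound from 24 to 48 hpf at 28.5°C. Pronephroi were then imaged dorsally at 470 nm in 10 z-slices, in 96-well plates filled with agarose. On maximum projections, a Fiji macro turned 16 manually placed reference points into distances and angles, and values more than 2 SD from the feature mean were excluded. Features are fold changes relative to the mean of DMSO-treated embryos from the same day.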
# [2] = test system: Danio rerio Tg(wt1b:EGFP) embryo, pronephros; assay: glomerular width (mean of left and right), fold change vs DMSO control; higher = wider glomerulus
# Method in brief: as §1
# [3] = test system: Danio rerio Tg(wt1b:EGFP) embryo, pronephros; assay: fraction of imaged embryos annotated as normal kidney; higher = less nephrotoxic; extreme values may be limits of the assay
# Method in brief: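 Dechorionated Tg(wt1b:EGFP) zebrafish embryos were incubated with 25 μM compound in 0.5% DMSO, 5 mM HEPES-buffered E3 and 0.003% PTU from 24 to 48 hpf at 28.5°C. Pronephroi were then imaged by widefield fluorescence, and the fraction of embryos per treatment assigned by hand to the normal-kidney category is given.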
# [4] = test system: Danio rerio Tg(wt1b:EGFP) embryo, pronephros; assay: pronephric angle neck segment to proximal convoluted tubule (mean of left and right), fold change vs DMSO control; higher = larger pronephric angle
# Method in brief: as §1
Structure (SMILES),glomerular separation [1],glomerular width [2],fraction of imaged embryos annotated as normal kidney [3],pronephric angle neck segment [4]
COc1c(O[C@@H]2O[C@H](CO)[C@@H](O)[C@H](O)[C@H]2O)cc2c(c1OC)-c1ccc(SC)c(=O)cc1[C@@H](NC(C)=O)CC2 [Thiocolchicoside],1.03 ± 0.41,0.909 ± 0.018,0.833,0.932 ± 0.027
CN(C)[C@@H]1C(O)=C(C(N)=O)C(=O)[C@@]2(O)C(O)=C3C(=O)c4c(O)cccc4[C@@](C)(O)[C@H]3C[C@@H]12 [Tetracycline hydrochloride],1.33 ± 0.62,1.06 ± 0.042,0.778,0.9721 ± 0.0096
CCOc1ccc2ccccc2c1C(=O)N[C@@H]1C(=O)N2[C@@H]1SC(C)(C)[C@@H]2C(=O)O [Nafcillin sodium salt monohydrate],0.868 ± 0.32,0.941 ± 0.019,0.833,1.041 ± 0.0022
CCOCCn1c(N2CCCN(C)CC2)nc2ccccc21 [Emedastine],0.707 ± 0.16,0.979 ± 0.051,0.917,0.9917 ± 0.0031
Nc1ccc(C(=O)NCC(=O)O)cc1 [Aminohippuric acid],0.88 ± 0.41,0.993 ± 0.03,0.917,0.991 ± 0.018
Nc1ncnc2c1ncn2[C@@H]1O[C@H](CO)[C@@H](O)[C@@H]1O [Vidarabine],1.29 ± 0.56,1.06 ± 0.023,0.583,1.03 ± 0.074
NC[C@H]1O[C@H](O[C@H]2[C@H](O[C@@H]3O[C@H](CO)[C@@H](O)[C@H]3O)[C@@H](O)[C@H](N)C[C@@H]2N)[C@H](N)[C@@H](O)[C@@H]1O [Ribostamycin sulfate salt],0.722 ± 0.22,1.08 ± 0.019,0.833,1.06 ± 0.061
NC(Cc1cc(I)c(Oc2cc(I)c(O)c(I)c2)c(I)c1)C(=O)O (stereo unspecified) [Thyroxine (L)],1.12 ± 0.3,1.07 ± 0.046,0.75,1.02 ± 0.029
CN(CCOc1ccc(CC2SC(=O)NC2=O)cc1)c1ccccn1 (stereo unspecified) [Rosiglitazone Hydrochloride],1.04 ± 0.39,0.964 ± 0.03,0.833,0.9727 ± 0.0063
COc1cc2nc(N(C)CCCNC(=O)C3CCCO3)nc(N)c2cc1OC (stereo unspecified) [Alfuzosin hydrochloride],1.23 ± 0.62,1.01 ± 0.02,0.818,0.953 ± 0.036
Cn1c(=O)c2c(ncn2CC(O)CO)n(C)c1=O (stereo unspecified) [Diprophylline],0.977 ± 0.2,0.966 ± 0.01,0.667,1.05 ± 0.051
NS(=O)(=O)c1cc2c(cc1Cl)N=CNS2(=O)=O [Chlorothiazide],0.855 ± 0.11,1.07 ± 0.043,0.75,0.99 ± 0.057
Cc1cc(=O)n(-c2ccccc2)n1C [Antipyrine],1 ± 0.28,0.98 ± 0.024,0.667,1 ± 0.043
CC(=O)O[C@]1(C(C)=O)CC[C@H]2[C@@H]3C=C(Cl)C4=CC(=O)CC[C@]4(C)[C@H]3CC[C@@]21C [Chlormadinone acetate],1.26 ± 0.62,0.909 ± 0.053,0.636,1.17 ± 0.093
CN1CCN(c2c(F)cc3c(=O)c(C(=O)O)cn(CCF)c3c2F)CC1 [Fleroxacin],0.566 ± 0.3,0.977 ± 0.049,0.917,1.049 ± 0.0028
CCCNCC(O)COc1ccccc1C(=O)CCc1ccccc1 (stereo unspecified) [Propafenone hydrochloride],1.06 ± 0.39,1.05 ± 0.0038,0.818,1.13 ± 0.035
Cc1c(Nc2ncccc2C(=O)O)cccc1C(F)(F)F [Flunixin meglumine],6.16 ± 1.6,0.491 ± 0.031,0,1.9787 ± 0.0013
CCCOc1ccccc1-c1nc2[nH]nnc2c(=O)[nH]1 [Zaprinast],1.56 ± 0.95,0.99 ± 0.074,0.727,1.08 ± 0.12
CCN(CC)CCN[C@@H](C(=O)OCCC(C)C)c1ccccc1 [Camylofine chlorhydrate],0.973 ± 0.34,1.02 ± 0.018,0.75,0.977 ± 0.015
Cc1nnc(NS(=O)(=O)c2ccc(N)cc2)s1 [Sulfamethizole],0.838 ± 0.34,1.06 ± 0.087,0.667,1.06 ± 0.028
CC[C@H](C)C(=O)O[C@H]1C[C@H](O)C=C2C=C[C@H](C)[C@H](CC[C@@H](O)C[C@@H](O)CC(=O)O)[C@H]21 [Pravastatin],1.12 ± 0.39,0.865 ± 0.051,1,1.03 ± 0.035
CC(CCc1ccccc1)NCC(O)c1ccc(O)c(C(N)=O)c1 (stereo unspecified) [Labetalol hydrochloride],1.04 ± 0.16,1.05 ± 0.075,0.917,1.07 ± 0.069
Cc1cc(NS(=O)(=O)c2ccc(N)cc2)no1 [Sulfamethoxazole],0.872 ± 0.23,1.05 ± 0.026,0.833,0.9977 ± 0.0021
COc1ccc([C@@H]2CC(=O)c3c(O)cc(O[C@@H]4O[C@H](CO[C@@H]5O[C@@H](C)[C@H](O)[C@@H](O)[C@H]5O)[C@@H](O)[C@H](O)[C@H]4O)cc3O2)cc1O [Hesperidin],0.827 ± 0.15,0.938 ± 0.045,0.917,0.981 ± 0.012
